Inconclusive results are not listed. Where a call stands in place of a potency, no number is given. A number with no mark means an inactive call. Active and inactive are the calls of the source. The call rests on the fitted dose curve; in most records, active means well fitted activation curve with a large enough effect in the repeat runs; inconclusive means weak or mixed curves; inactive means flat fitted curve, though single readings scatter.
Potency means the concentration at half of the fitted maximal effect.

A short description of the assay: A CellTox Green Cytotoxicity Assay to monitor cytotoxicity in HEK293 cells - 8 hour (AID 1224884). Further: nearly all actives have a fitted effect of over 35% in size. To be noted: CellTox Green fluorescence; series mostly up to 76.8 µM. From the text:
National Center for Advancing Translational Sciences [NCATS]
NIH Chemical Genomics Center [NCGC]
U.S. Environmental Protection Agency [EPA]
National Institutes of Environmental Health Sciences [NIEHS]
National Toxicology Program [NTP]
Cell-based models are critical for drug discovery. Determining the natural cytotoxic effects resulting from test compounds is an essential research activity. A CellTox Green Cytotoxicity Assay to monitor cytotoxicity in real time of continues cell culture during 40 hours of the compound treatment was used to screen Tox21 10K library compounds in Hek293 cells. CellTox Green Cytotoxicity Assay is a nonlytic, homogeneous, biofluorescent method to measure cytotoxicity in cell culture after experimental manipulation. The assay system uses a proprietary asymmetric cyanine dye that is excluded from viable cells but preferentially stains the dead cell's DNA. […] Viable cells produce no appreciable increases in fluorescence. Therefore, the fluorescence signal produced by the binding interaction with dead cell DNA is proportional to cytotoxicity.
The mixture of Hek293 cell suspension and reagents were dispensed at 600cells/6 ul/well in 1536-well tissue culture treated black solid bottom plates using a Multidrop dispenser. After the assay plates were incubated at a 37 C/5% CO2 incubator for 5 hours, 23 nL of compounds dissolved in DMSO, positive and negative controls was transferred to the assay plate by a pintool work station. The plates were incubated at 37 C for 40 hours. The fluorescence intensity were measured at 0h, 8h, 16h, 24h, 32h and 40h time points using ViewLux plate reader during compound treatment.
For `C=C(C)C(=O)OCCC(F)(F)C(F)(F)C(F)(F)C(F)(F)C(F)(F)C(F)(F)F`, the Potency entry was “inactive”.

With `COc1ccc(CCN(C)CCCN2CCc3cc(OC)c(OC)cc3CC2=O)cc1OC`, the Potency result was “inactive”.

As to `CC(=O)OCC(=O)[C@@]1(OC(C)=O)[C@@H](C)C[C@H]2[C@@H]3C[C@H](F)C4=CC(=O)C=C[C@]4(C)[C@@]3(F)[C@@H](O)C[C@@]21C`, the Potency result is “inactive”.

On to `Nc1ccn([C@H]2CS[C@@H](CO)O2)c(=O)n1`, for which the Potency entry was “inactive”.

Take `CCOC(=O)N1CCC(Nc2ccc(Cl)cc2N)CC1`: the Potency result was “inactive”.

Regarding `CCOCCC(=O)OCC`, the Potency entry was “inactive”.

Turning to `Cc1ccccc1S(N)(=O)=O`, the Potency entry is “inactive”.

Take `O=C(c1ccccc1)C1CCC1`: the Potency is 38.9 µM (active).

As to `CN1C(CSCC(F)(F)F)Nc2cc(Cl)c(S(N)(=O)=O)cc2S1(=O)=O` (stereo not given), the Potency entry is “inactive”.

Consider `CCN(CC)c1ccc(C(=C2C=CC(=[N+](CC)CC)C=C2)c2ccc(S(=O)(=O)O)cc2S(=O)(=O)[O-])cc1`, for which the Potency result was “inactive”.

Regarding `CC(CO)(CO)C(=O)O`, the Potency entry was “inactive”.

In the case of `O=C1c2ccccc2C(=O)c2c(O)ccc(O)c21`, the Potency is 27.5 µM (active).

Turning to `CNc1c2c(nn1C)CCCC2`, the Potency result was “inactive”.

As to `CCCCCCCCCCCCCOC(=O)CCSCCC(=O)OCCCCCCCCCCCCC`, the cytotoxicity increase is 12.5% [at 15.8 µM].

With `CC1=CC[C@@]23C[C@@H]1C(C)(C)[C@@H]2CC[C@H]3C`, the Potency entry is “inactive”.

As for `CCOC(=O)C(C)O` (stereo not given), the Potency result is “inactive”.

Take `CC(=O)OCCC(C)CC(C)(C)C` (stereo not given): the Potency entry is “inactive”.

As to `COc1cc(C(C)=O)ccc1OCCCN1CCC(c2noc3cc(F)ccc23)CC1`, the Potency result was “inactive”.

Turning to `COC(=O)Nc1nc2ccc(C(=O)C3CC3)cc2[nH]1`, the Potency result is “inactive”.

For the compound `COc1ccc(-c2cc(=S)ss2)cc1`, the Potency result was “inactive”.

Regarding `Cc1ccc(Cl)cc1N`, the Potency entry is “inactive”.

Regarding `CC(C)(C)CCCCCCOC(=O)c1ccccc1C(=O)OCCCCCCC(C)(C)C`, the Potency result was “inactive”.

`O=C(Nc1ccc(C(=O)O)c(O)c1)c1ccccc1`: the Potency result was “inactive”.

On to `CC[C@H]1OC(=O)[C@H](C)[C@@H](O[C@H]2C[C@@](C)(OC)[C@@H](O)[C@H](C)O2)[C@H](C)[C@@H](O[C@@H]2O[C@H](C)C[C@H](N(C)C)[C@H]2O)[C@](C)(O)C[C@@H](C)CN(C)[C@H](C)[C@@H](O)[C@]1(C)O`, for which the Potency result is “inactive”.

Regarding `CC(=O)NNC(C)=O`, the Potency entry was “inactive”.

In the case of `CCC(C)(C)C(=O)O`, the Potency result is “inactive”.

On to `Nc1nc2ccc(OC(F)(F)F)cc2s1`, for which the Potency result was “inactive”.

For the compound `CCCCCCC(CO)CCCC` (stereo not given), the Potency entry was “inactive”.

`COc1cc(NC(C)CCCN)c2ncccc2c1` (stereo not given): the Potency entry is “inactive”.

For `CC(=O)C(C)=O`, the Potency entry is “inactive”.

As to `Cc1c(C2(c3cc(Br)c(O)c(Br)c3C)OS(=O)(=O)c3ccccc32)cc(Br)c(O)c1Br`, the Potency result is “inactive”.

In the case of `CC(C)(C)S`, the Potency result was “inactive”.

For `c1ccc(CNc2ncnc3c2ncn3C2CCCCO2)cc1` (stereo not given), the Potency result was “inactive”.

For `CC1=CC[C@@H]2C[C@H]1C2(C)C`, the cytotoxicity increase was 0.245% [at 15.8 µM].

With `CCOC(=O)c1c(N)sc2c1CCN(Cc1ccccc1)C2`, the Potency result was “inactive”.

On to `Cc1ccc(N(CCO)CCO)cc1`, for which the Potency result is “inactive”.

For `FC(F)(F)C(F)(F)C(F)(F)C(F)(F)CCI`, the Potency entry is “inactive”.

`COC(=O)c1sccc1S(N)(=O)=O`: the Potency entry was “inactive”.

`CCSC(=O)N(CC)CC`: the Potency result is “inactive”.

As for `CC(C)(C)NCC(O)COc1cccc2c1C[C@H](O)[C@H](O)C2` (stereo not given in full), the Potency result was “inactive”.

These data come from PubChem BioAssay (Tox21).
